# Inconclusive results are not listed. The source made the active and inactive calls. Calls follow the shape of the full dose curve.
# Columns and labels:
# [1] = qHTS drug screen for cell cycle checkpoint inhibitors in PARPi-resistant BRCA-mutant ovarian cancer cell lines. (AID 1963452); details: PEO1/OlaR viability, CellTiter-Glo luminescence, 96 h; for Z-AUC: stronger effect = lower value; also: potency is read from the fitted curve at half-maximal effect
# Method in brief: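 PEO1, PEO4 and PEO1/OlaR ovarian cancer cells, 600 per well, exposed 96 h at 37C to a dilution series. Viability read by CellTiter-Glo luminescence, normalized to DMSO and empty wells; activity summarized as Z-AUC.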
# [2] = qHTS for identification of novel therapeutic agents for treatment of microphthalmiaassociated transcription factor (MiT) renal cell carcinoma (RCC) (AID 1963991); details: CellTiter-Glo, 48 h, stronger effect = lower value;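 also: curves scaled with 100% = DMSO viability and 0% = empty wells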
# Method in brief: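 UOK109/UOK124/UOK145 (TFE3 fusions, three partners); 500 cells/well; MIPE v4.0, 1912 cpds, 11 conc.; 48 h, 37 C; CellTiter-Glo, 15 min RT; lum. Norm.: DMSO 100%, empty 0%.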
# [3] = measured here: PEO1 parental Z-AUC
# [4] = TFE3-RCC UOK109 viability, measured here: UOK109 Z-AUC
# [5] = TFE3-RCC viability, measured here: UOK124 Z-AUC
# [6] = TFE3-RCC viability, measured here: UOK145 Z-AUC
smiles,measurement,setting,value
C[C@]1(c2nc3c(C(N)=O)cccc3[nH]2)CCCN1,Z-AUC,[1],0.745 (inactive)
same,Z-AUC,[1]; [3],0.586
same,Z-AUC,[1]; measured here: PEO4 Z-AUC,0.314
CC(C)(Sc1ccc(CCN(CCCCC2CCCCC2)C(=O)NC2CCCCC2)cc1)C(=O)O,Z-AUC,[1],1.3 (inactive)
same,Z-AUC,[1]; [3],1.26
same,Z-AUC,[1]; measured here: PEO4 Z-AUC,1.25
Cc1csc(NC(=O)c2sc3nc4c(c(C(F)(F)F)c3c2N)CCC4)n1,Z-AUC,[1],0.359 (inactive)
same,Z-AUC,[1]; [3],0.125
same,Z-AUC,[1]; measured here: PEO4 Z-AUC,0.375
COc1ccc2c3n(c(=NC(=O)c4cccnc4)nc2c1OC)CCN3,Z-AUC,[1],-0.738 (inactive)
same,Z-AUC,[1]; [3],-0.328
same,Z-AUC,[1]; measured here: PEO4 Z-AUC,-0.378
CCC(=O)N[C@H]1CC[C@H](C(=O)N(C)c2ccc(-c3nc4ccccc4o3)cc2)C1,Z-AUC,[1],-0.0495 (inactive)
same,Z-AUC,[1]; [3],-0.000542
same,Z-AUC,[1]; measured here: PEO4 Z-AUC,0.214
Nc1nc2[nH]cc(CCc3ccc(C(=O)N[C@@H](CCC(=O)O)C(=O)O)cc3)c2c(=O)[nH]1,Z-AUC,[1],1.34 (inactive)
same,Z-AUC,[1]; [3],1.12
same,Z-AUC,[1]; measured here: PEO4 Z-AUC,1.26
Cc1cc([C@@H](C)Nc2ccccc2C(=O)O)c2nc(N3CCOCC3)cc(=O)n2c1,Z-AUC,[1],0.266 (inactive)
same,Z-AUC,[1]; [3],0.877
same,Z-AUC,[1]; measured here: PEO4 Z-AUC,0.854
O=c1[nH]c(-c2ccc(C(F)(F)F)cc2)nc2c1CSCC2,Z-AUC,[1],0.604 (inactive)
same,Z-AUC,[1]; [3],0.431
same,Z-AUC,[1]; measured here: PEO4 Z-AUC,0.432
CCCCCCCc1ccc(CCc2cccc(O)c2C(=O)O)cc1,Z-AUC,[1],1.13 (inactive)
same,Z-AUC,[1]; [3],0.41
same,Z-AUC,[1]; measured here: PEO4 Z-AUC,0.518
CCCS(=O)(=O)Nc1ccc(F)c(C(=O)c2c[nH]c3ncc(-c4ccc(Cl)cc4)cc23)c1F,Z-AUC,[1],0.0673 (inactive)
same,Z-AUC,[1]; [3],-0.745
same,Z-AUC,[1]; measured here: PEO4 Z-AUC,-0.427
CN(C(=O)c1ccc(F)cc1C(F)(F)F)C1CCN(c2nnc(-c3ccnn3C)c3ccccc23)CC1,Z-AUC,[1],-0.541 (inactive)
same,Z-AUC,[1]; [3],-0.599
same,Z-AUC,[1]; measured here: PEO4 Z-AUC,-0.538
O=C1[C@H](Cc2ccc(O)cc2)N2C(=O)CCN(C(=O)NCc3ccccc3)[C@H]2CN1Cc1cccc2ccccc12,Z-AUC,[1],0.428 (inactive)
same,Z-AUC,[1]; [3],0.318
same,Z-AUC,[1]; measured here: PEO4 Z-AUC,0.0223
CCn1c(-c2nonc2N)nc2c(C#CC(C)(C)O)ncc(OC[C@H]3CCCNC3)c21,Z-AUC,[1],1.22 (inactive)
same,Z-AUC,[1]; [3],0.92
same,Z-AUC,[1]; measured here: PEO4 Z-AUC,1.41
Cn1cc(-c2ccc3nnc(C(F)(F)c4ccc5ncccc5c4)n3n2)cn1,Z-AUC,[1],-0.354 (inactive)
same,Z-AUC,[1]; [3],0.00451
same,Z-AUC,[1]; measured here: PEO4 Z-AUC,0.204
CC(C)(C)NCC(O)c1ccc(O)c(CO)c1 (stereo not given),Z-AUC,[1],0.197 (inactive)
same,Z-AUC,[1]; [3],0.915
same,Z-AUC,[1]; measured here: PEO4 Z-AUC,0.881
CO[C@@H]1[C@H](N(C)C(=O)c2ccccc2)C[C@H]2O[C@]1(C)n1c3ccccc3c3c4c(c5c6ccccc6n2c5c31)C(=O)NC4,Potency,[1],1550 nM (active)
same,Z-AUC,[1]; [3],-1.27
same,Z-AUC,[1]; measured here: PEO4 Z-AUC,-1.21
Cc1cc(Nc2nc(N[C@@H](C)c3ncc(F)cn3)ncc2Cl)n[nH]1,Potency,[1],12300 nM (active)
same,Z-AUC,[1]; [3],-1.18
same,Z-AUC,[1]; measured here: PEO4 Z-AUC,-1.3
O=C(Nc1ccc(F)c(C(F)(F)F)c1)Nc1nnc(-c2ccncc2)s1,Z-AUC,[1],-0.226 (inactive)
same,Z-AUC,[1]; [3],-0.821
same,Z-AUC,[1]; measured here: PEO4 Z-AUC,-0.018
CCCS(=O)(=O)Nc1ccc(F)c(C(=O)c2c[nH]c3ncc(Cl)cc23)c1F,Z-AUC,[1],-0.11 (inactive)
same,Z-AUC,[1]; [3],0.791
same,Z-AUC,[1]; measured here: PEO4 Z-AUC,0.927
Cc1ccc(NC(=O)c2cccc(C(C)(C)C#N)c2)cc1Nc1ccc2ncn(C)c(=O)c2c1,Z-AUC,[1],0.851 (inactive)
same,Z-AUC,[1]; [3],0.186
same,Z-AUC,[1]; measured here: PEO4 Z-AUC,0.24
CCN(c1ccccc1)c1cc(NC)[n+](C)c(C)n1,Z-AUC,[1],1.35 (inactive)
same,Z-AUC,[1]; [3],1.27
same,Z-AUC,[1]; measured here: PEO4 Z-AUC,1.04
C[C@@H]1CN(Cc2ccc(F)cc2)[C@@H](C)CN1C(=O)c1cc2c(C(=O)C(=O)N(C)C)cn(C)c2cc1Cl,Z-AUC,[1],0.142 (inactive)
same,Z-AUC,[1]; [3],0.03
same,Z-AUC,[1]; measured here: PEO4 Z-AUC,0.299
CC(C)OC(=O)C1=CN(C(=O)c2ccc(F)c(F)c2)CC(C)(C)c2c1[nH]c1ccccc21,Z-AUC,[1],-0.655 (inactive)
same,Z-AUC,[1]; [3],1.12
same,Z-AUC,[1]; measured here: PEO4 Z-AUC,0.385
Cc1cccc(-c2[nH]c(C(C)(C)C)nc2-c2ccc3nccnc3c2)n1,Z-AUC,[1],0.914 (inactive)
same,Z-AUC,[1]; [3],0.697
same,Z-AUC,[1]; measured here: PEO4 Z-AUC,0.424
CN(C)C(=O)c1ccc(S(=O)(=O)c2ccc(NC(=O)[C@@](C)(O)C(F)(F)F)c(Cl)c2)cc1,Z-AUC,[1],0.422 (inactive)
same,Z-AUC,[1]; [3],-0.221
same,Z-AUC,[1]; measured here: PEO4 Z-AUC,0.763
Cc1ccnc(NS(=O)(=O)c2ccc(NC(=O)Nc3ccc(S(=O)(=O)Nc4nccc(C)n4)cc3)cc2)n1,Z-AUC,[1],-1 (inactive)
same,Z-AUC,[1]; [3],-0.318
same,Z-AUC,[1]; measured here: PEO4 Z-AUC,0.813
CCN(CC)CCCC(C)Nc1ccnc2cc(Cl)ccc12 (stereo not given),Z-AUC,[1],0.106 (inactive)
same,Z-AUC,[1]; [3],0.505
same,Z-AUC,[1]; measured here: PEO4 Z-AUC,0.615
COc1cc(Oc2ccnc3cc(OC)c(OC)cc23)ccc1NC(=O)NC(C)c1nccs1 (stereo not given),Z-AUC,[1],-0.894 (inactive)
same,Z-AUC,[1]; [3],-0.402
same,Z-AUC,[1]; measured here: PEO4 Z-AUC,-0.764
Fc1ccc(Cl)cc1-c1nc(Nc2ccncc2)c2nccnc2n1,Z-AUC,[1],0.985 (inactive)
same,Z-AUC,[1]; [3],1.18
same,Z-AUC,[1]; measured here: PEO4 Z-AUC,1.09
COc1ccc(COc2cc3oc(=O)c4cc(C(C)O)ccc4c3cc2OC)cc1 (stereo not given),Z-AUC,[1],1.06 (inactive)
same,Z-AUC,[1]; [3],0.636
same,Z-AUC,[1]; measured here: PEO4 Z-AUC,1.09
COc1ccccc1-c1cccc(-c2c(O)c3cc(C#N)c(Cl)cc3[nH]c2=O)c1,Z-AUC,[1],0.395 (inactive)
same,Z-AUC,[1]; [3],0.311
same,Z-AUC,[1]; measured here: PEO4 Z-AUC,0.381
Cc1cc(-c2ccc(CC(=O)Nc3ccc(-c4cccnc4)cc3)cc2)ccn1,Z-AUC,[1],1.38 (inactive)
same,Z-AUC,[1]; [3],0.679
same,Z-AUC,[1]; measured here: PEO4 Z-AUC,0.307
CCOc1cc(N2CCC(O)CC2)ccc1Nc1ncc2c(n1)N(C)c1ccccc1C(=O)N2C,Z-AUC,[1],-0.264 (inactive)
same,Z-AUC,[1]; [3],0.271
same,Z-AUC,[1]; measured here: PEO4 Z-AUC,0.379
Cn1cnc2c(F)c(Nc3ccc(Br)cc3Cl)c(C(=O)NOCCO)cc21,Z-AUC,[1],0.189 (inactive)
same,Z-AUC,[1]; [3],0.0472
same,Z-AUC,[1]; measured here: PEO4 Z-AUC,-0.246
O=C(c1cc(Cc2n[nH]c(=O)c3ccccc23)ccc1F)N1CCN(C(=O)C2CC2)CC1,Z-AUC,[1],0.491 (inactive)
same,Z-AUC,[1]; [3],-0.378
same,Z-AUC,[1]; measured here: PEO4 Z-AUC,0.0684
CNC(=O)c1ccc(N2C(=S)N(c3ccc(C#N)c(C(F)(F)F)c3)C(=O)C2(C)C)cc1F,Z-AUC,[1],0.0364 (inactive)
same,Z-AUC,[1]; [3],0.676
same,Z-AUC,[1]; measured here: PEO4 Z-AUC,0.909
CC1(C)Cc2c(-c3ccccc3)c(-c3ccc(Cl)cc3)c(CC(=O)O)n2C1,Z-AUC,[1],0.0211 (inactive)
same,Z-AUC,[1]; [3],0.818
same,Z-AUC,[1]; measured here: PEO4 Z-AUC,0.66
CN(C)c1ccc(Nc2nc(N)n(C(=O)c3c(F)cccc3F)n2)cc1,Z-AUC,[1],0.994 (inactive)
same,Z-AUC,[1]; [3],0.58
same,Z-AUC,[1]; measured here: PEO4 Z-AUC,0.398
COc1ccc(CCN2CCN(CCCc3ccccc3)CC2)cc1OC,Z-AUC,[1],-0.614 (inactive)
same,Z-AUC,[1]; [3],-0.141
same,Z-AUC,[1]; measured here: PEO4 Z-AUC,-0.419
COc1cc(F)c(F)c(Nc2ccc(I)cc2F)c1NS(=O)(=O)C1(C[C@H](O)CO)CC1,Potency,[1],2450 nM (active)
same,Z-AUC,[1]; [3],-1.43
same,Z-AUC,[1]; measured here: PEO4 Z-AUC,-1.19
COc1c(Cl)cc2c([nH]c3cnccc32)c1NC(=O)c1cccnc1C,Z-AUC,[1],1.1 (inactive)
same,Z-AUC,[1]; [3],0.859
same,Z-AUC,[1]; measured here: PEO4 Z-AUC,0.857
CCC(C)N(C)C(=O)c1cc2ccccc2c(-c2ccccc2Cl)n1 (stereo not given),Z-AUC,[1],-0.72 (inactive)
same,Z-AUC,[1]; [3],-0.771
same,Z-AUC,[1]; measured here: PEO4 Z-AUC,-0.805
same,z-score,[2]; [4],0.652
same,z-score,[2]; [5],0.425
same,z-score,[2]; [6],-0.135
OC(CCN1CCCCC1)(c1ccccc1)C1CC2C=CC1C2 (stereo not given),Z-AUC,[1],-0.614 (inactive)
same,Z-AUC,[1]; [3],-0.36
same,Z-AUC,[1]; measured here: PEO4 Z-AUC,-0.607
same,z-score,[2]; [4],0.676
same,z-score,[2]; [5],0.56
same,z-score,[2]; [6],0.997
